Results from PubChem BioAssay (EPA / NIEHS).
“And” between values parts separate entries of the source, which are not always exact repeats. Identical values can stand only once. Records with an inconclusive call do not appear. A structure can be active in one record and inactive in another. The source made the active and inactive calls. The calls were made as follows: active = hit-call score of the fitted dose curve at least 0.9, where 1 is the maximum; inconclusive = response in the unintended direction; inactive = score below 0.9.

Tests used:
[1] = target: zebrafish Thyroid Hormone Receptor beta (TRb), thrb (gene 30607) (UniProt Q9PVE4); assay: ATG_zfTRb_XSP1: Attagene TRANS-FACTORIAL Multi-Species (XSP1) HepG2 Assay for zebrafish Thyroid Hormone Receptor beta (TRb) (AID 2283809)
Procedure, shortened: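 HepG2 cells transiently transfected with multiplexed GAL4-UAS reporter units expressing chimeric zebrafish TRb–Gal4. Dosed 24 h with 3 nM 6-alpha-fluorotestosterone present; reporter mRNA measured by RT-PCR, HpaI digestion and capillary electrophoresis; gain of signal versus DMSO.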

[2] = ATG_XTT_Cytotoxicity_XSP1: Cytotoxicity Assessment in the Attagene TRANS-FACTORIAL Multi-Species (XSP1) HepG2 Assay (AID 2283810)
Procedure, shortened: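 XTT viability readout taken at 24 hours post-dosing in HepG2 liver cells co-treated with 3 nM 6-alpha-fluorotestosterone. Signal loss relative to DMSO controls reflects cytotoxicity.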

[3] = ATG_M_06_XSP2: Attagene TRANS-FACTORIAL Multi-Species (XSP2) HepG2 Assay for M06 Transcription Factor (Internal Marker) (AID 2283811);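 also: internal background marker reporter mRNA measured by RT-PCR and capillary electrophoresis; hits are increases in signal above the DMSO baseline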
Procedure, shortened: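 HepG2, multiplexed reporter transfection; 24 h dosing; AR stimulated with 3 nM 6-alpha-fluorotestosterone + 1.5 nM norgestrel; RNA → RT-PCR → 6-FAM primer extension → HpaI → CE. Positive direction vs DMSO.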

[4] = target: GAL4 Transcription Factor (Internal Marker), GAL4 (gene 855828) (UniProt P04386); assay: ATG_GAL4_XSP2: Attagene TRANS-FACTORIAL Multi-Species (XSP2) HepG2 Assay for GAL4 Transcription Factor (Internal Marker) (AID 2283814);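 also: GAL4 reporter mRNA background control in MRTU transfected cells not a receptor target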
Procedure, shortened: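 HepG2 cells transiently transfected with GAL4-UAS reporter units, stimulated with 3 nM 6-alpha-fluorotestosterone plus 1.5 nM norgestrel, dosed 24 h. Reporter mRNA by RT-PCR/capillary electrophoresis; gain-of-signal fit versus DMSO, background control.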

[5] = target: zebrafish Estrogen Receptor (ER1), esr1 (gene 259252) (UniProt P57717); assay: ATG_zfER1_XSP2: Attagene TRANS-FACTORIAL Multi-Species (XSP2) HepG2 Assay for zebrafish Estrogen Receptor (ER1) (AID 2283816)
Procedure, shortened: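 HepG2 cells transiently transfected with a GAL4-UAS reporter and a chimeric zebrafish ER1-Gal4 construct, dosed 24 h. Reporter mRNA quantified by RT-PCR, labelling, HpaI digestion and capillary electrophoresis, relative to DMSO.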

[6] = tested on: zebrafish Estrogen Receptor (ER2a), gene 317734; assay: ATG_zfER2a_XSP2: Attagene TRANS-FACTORIAL Multi-Species (XSP2) HepG2 Assay for zebrafish Estrogen Receptor (ER2a) (AID 2283818);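 also: hits raise reporter mRNA so AC50 reflects activation of zebrafish ER2a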
Method: (§1) ATG_XSP2_multi-species_TRANS is a cell-based, multiplexed assay created by modifying the existing Attagene TRANS-FACTORIAL system to include a panel of nuclear receptors from some or all the following species: human (Homo sapiens), mouse (Mus musculus), frog (Xenopus laevis), zebrafish (Danio rerio), chicken (Gallus gallus), and turtle (Chrysemys picta). The ECOTOX-FACTORIAL format uses HepG2, a human liver cell line, with measurements taken at 24 hours after chemical dosing in a 24-well plate. Xsp2 included 3 nM 6-alpha-fluorotestosterone and 1.5 nM norgestrel to stimulate the androgen receptor.ATG_zfER2a_XSP2 is one of 29 assay components measured or calculated from the ATG_XSP2_multi-species_TRANS assay. It is designed to make measurements of mRNA induction, a form of inducible reporter, as detected with fluorescence intensity signals by Reverse transcription polymerase chain reaction (RT-PCR) and Capillary electrophoresis technology.The assay endpoint ATG_zfER2a_XSP2 was analyzed in the positive analysis fitting direction relative to DMSO as the negative control and baseline of activity. […] Furthermore, this assay endpoint can be referred to as a primary readout, because this assay has produced multiple assay endpoints where this one serves a reporter gene function. […]
Human liver HepG2 cells are transiently transfected with multiple reporter transcription units (MRTUs) in 6-well plates using FuGene 6 reagent (Roche; 3 ml FuGene/1 mg DNA). […] A major difference between the CIS and TRANS system is that in CIS activities of endogenous TFs are measured, whereas the TRANS assay evaluates changes in activities of exogenous, chimeric NR-Gal4 proteins. […] The fragments were purified using Qiaquick PCR columns (Qiagen), analyzed on an ABI 3130xL genetic analyzer (Applied Biosystems) with peak positions identified by using a set of X-rhodamine (ROX)-labeled MapMarker1000 molecular weight standards (BioVentures). […]

[7] = target: human Androgen Receptor (AR), AR (gene 367) (UniProt P10275); assay: ATG_hAR_XSP2: Attagene TRANS-FACTORIAL Multi-Species (XSP2) HepG2 Assay for human Androgen Receptor (AR) (AID 2283820)
Procedure, shortened: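 HepG2 cells transiently transfected with GAL4-UAS reporter units driven by chimeric NR-Gal4 proteins, stimulated with 3 nM 6-alpha-fluorotestosterone plus 1.5 nM norgestrel. Reporter mRNA quantified 24 h after dosing by RT-PCR and capillary electrophoresis; gain-of-signal versus DMSO.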

[8] = tested on: turtle Estrogen Receptor (ERa), gene 101933533; assay: ATG_trERa_XSP2: Attagene TRANS-FACTORIAL Multi-Species (XSP2) HepG2 Assay for turtle Estrogen Receptor (ERa) (AID 2283812);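 also: human HepG2 liver cells transiently expressing turtle ERa-Gal4 chimeric receptor; actives raise reporter signal above DMSO so AC50 reflects agonist activity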
Procedure, shortened: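 HepG2 cells transiently transfected with GAL4-UAS reporter units expressing turtle ERa-Gal4 chimera. Reporter mRNA measured after 24 h dosing by RT-PCR, fluorescent labelling and capillary electrophoresis; gain of signal fitted versus DMSO.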

[9] = target: Estrogen receptor beta (Homo sapiens) (UniProt Q92731); assay: ATG_hERb_XSP2: Attagene TRANS-FACTORIAL Multi-Species (XSP2) HepG2 Assay for human Estrogen Receptor (ERb) (AID 2283813);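 also: actives raise reporter mRNA above DMSO so AC50 reflects agonist induction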
Procedure, shortened: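 HepG2 cells transiently transfected with GAL4-UAS reporter units and chimeric human ERb-Gal4, 24 h exposure. Reporter mRNA quantified by RT-PCR with FAM labelling, HpaI digestion and capillary electrophoresis; gain of signal versus DMSO.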

[10] = target: chicken Estrogen Receptor (ERa), ESR1 (gene 396099) (UniProt P06212); assay: ATG_chERa_XSP2: Attagene TRANS-FACTORIAL Multi-Species (XSP2) HepG2 Assay for chicken Estrogen Receptor (ERa) (AID 2283817);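 also: actives raise reporter signal above DMSO so AC50 reflects ER activation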
Method: as §1, with “receptor.ATG_chERa_XSP2” for “receptor.ATG_zfER2a_XSP2”, “ATG_chERa_XSP2” for “ATG_zfER2a_XSP2”

Measured: AC50

Sequence of Estrogen receptor beta (Homo sapiens) (Q92731 whole entry, looked up, the tested form may be a part): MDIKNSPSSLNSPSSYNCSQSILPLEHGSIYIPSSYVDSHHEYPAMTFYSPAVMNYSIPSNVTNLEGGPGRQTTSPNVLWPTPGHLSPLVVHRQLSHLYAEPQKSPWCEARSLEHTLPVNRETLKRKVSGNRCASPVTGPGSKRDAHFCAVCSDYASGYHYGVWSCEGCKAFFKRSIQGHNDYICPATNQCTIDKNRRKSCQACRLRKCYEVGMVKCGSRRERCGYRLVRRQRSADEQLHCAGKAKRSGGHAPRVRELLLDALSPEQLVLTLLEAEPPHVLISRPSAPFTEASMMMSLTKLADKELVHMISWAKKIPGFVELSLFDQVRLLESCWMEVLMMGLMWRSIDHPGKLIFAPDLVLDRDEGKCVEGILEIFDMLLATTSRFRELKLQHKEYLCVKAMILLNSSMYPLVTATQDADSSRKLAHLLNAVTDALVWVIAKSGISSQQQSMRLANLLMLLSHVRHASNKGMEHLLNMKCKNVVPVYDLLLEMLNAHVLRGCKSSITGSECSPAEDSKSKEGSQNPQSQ
Sequence of chicken Estrogen Receptor (ERa), ESR1 (gene 396099) (P06212 whole entry, looked up): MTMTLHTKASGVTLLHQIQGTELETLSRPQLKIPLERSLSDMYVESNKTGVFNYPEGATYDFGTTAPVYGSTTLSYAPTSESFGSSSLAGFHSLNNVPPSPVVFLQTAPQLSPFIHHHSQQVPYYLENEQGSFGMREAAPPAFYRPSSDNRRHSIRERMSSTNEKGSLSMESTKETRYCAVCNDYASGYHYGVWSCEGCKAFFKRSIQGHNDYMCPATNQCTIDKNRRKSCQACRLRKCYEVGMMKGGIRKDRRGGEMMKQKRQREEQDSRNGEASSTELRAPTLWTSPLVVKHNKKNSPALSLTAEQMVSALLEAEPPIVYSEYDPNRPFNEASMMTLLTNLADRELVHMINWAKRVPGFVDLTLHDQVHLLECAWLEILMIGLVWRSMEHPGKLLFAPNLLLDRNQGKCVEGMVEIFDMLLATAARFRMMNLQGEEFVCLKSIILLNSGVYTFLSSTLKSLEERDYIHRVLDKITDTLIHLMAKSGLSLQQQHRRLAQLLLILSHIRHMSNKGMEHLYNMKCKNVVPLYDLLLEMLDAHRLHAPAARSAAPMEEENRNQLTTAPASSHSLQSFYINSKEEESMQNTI
Sequence of zebrafish Estrogen Receptor (ER1), esr1 (gene 259252) (P57717 whole entry, looked up, the tested form may be a part): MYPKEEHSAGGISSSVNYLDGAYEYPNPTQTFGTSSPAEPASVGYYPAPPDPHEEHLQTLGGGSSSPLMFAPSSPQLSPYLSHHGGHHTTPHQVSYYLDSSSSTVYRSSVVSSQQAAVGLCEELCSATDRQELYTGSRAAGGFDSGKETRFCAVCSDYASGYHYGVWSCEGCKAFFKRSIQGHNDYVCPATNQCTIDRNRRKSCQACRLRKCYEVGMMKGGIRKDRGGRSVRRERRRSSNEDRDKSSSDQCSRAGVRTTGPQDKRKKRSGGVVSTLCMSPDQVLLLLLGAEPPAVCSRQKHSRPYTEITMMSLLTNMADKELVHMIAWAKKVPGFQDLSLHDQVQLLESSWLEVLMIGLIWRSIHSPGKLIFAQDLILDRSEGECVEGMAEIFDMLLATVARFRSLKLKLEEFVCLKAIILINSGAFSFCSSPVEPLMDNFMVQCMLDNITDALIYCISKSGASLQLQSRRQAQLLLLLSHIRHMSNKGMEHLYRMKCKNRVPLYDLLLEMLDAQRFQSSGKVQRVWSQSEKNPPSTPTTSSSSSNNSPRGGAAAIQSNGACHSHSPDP
Sequence of zebrafish Thyroid Hormone Receptor beta (TRb), thrb (gene 30607) (Q9PVE4 whole entry, looked up, the tested form may be a part): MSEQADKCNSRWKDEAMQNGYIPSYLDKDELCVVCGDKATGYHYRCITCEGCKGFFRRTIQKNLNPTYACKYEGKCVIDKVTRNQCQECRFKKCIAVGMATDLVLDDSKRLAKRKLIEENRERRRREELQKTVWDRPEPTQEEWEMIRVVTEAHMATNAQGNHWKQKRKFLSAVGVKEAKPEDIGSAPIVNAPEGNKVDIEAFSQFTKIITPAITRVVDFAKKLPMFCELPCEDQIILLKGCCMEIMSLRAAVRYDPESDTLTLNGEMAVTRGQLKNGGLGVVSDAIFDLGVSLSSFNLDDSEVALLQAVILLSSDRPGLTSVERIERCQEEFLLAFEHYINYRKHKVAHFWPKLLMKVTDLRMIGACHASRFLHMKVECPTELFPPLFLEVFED
Sequence of GAL4 Transcription Factor (Internal Marker), GAL4 (gene 855828) (P04386 whole entry, looked up, the tested form may be a part): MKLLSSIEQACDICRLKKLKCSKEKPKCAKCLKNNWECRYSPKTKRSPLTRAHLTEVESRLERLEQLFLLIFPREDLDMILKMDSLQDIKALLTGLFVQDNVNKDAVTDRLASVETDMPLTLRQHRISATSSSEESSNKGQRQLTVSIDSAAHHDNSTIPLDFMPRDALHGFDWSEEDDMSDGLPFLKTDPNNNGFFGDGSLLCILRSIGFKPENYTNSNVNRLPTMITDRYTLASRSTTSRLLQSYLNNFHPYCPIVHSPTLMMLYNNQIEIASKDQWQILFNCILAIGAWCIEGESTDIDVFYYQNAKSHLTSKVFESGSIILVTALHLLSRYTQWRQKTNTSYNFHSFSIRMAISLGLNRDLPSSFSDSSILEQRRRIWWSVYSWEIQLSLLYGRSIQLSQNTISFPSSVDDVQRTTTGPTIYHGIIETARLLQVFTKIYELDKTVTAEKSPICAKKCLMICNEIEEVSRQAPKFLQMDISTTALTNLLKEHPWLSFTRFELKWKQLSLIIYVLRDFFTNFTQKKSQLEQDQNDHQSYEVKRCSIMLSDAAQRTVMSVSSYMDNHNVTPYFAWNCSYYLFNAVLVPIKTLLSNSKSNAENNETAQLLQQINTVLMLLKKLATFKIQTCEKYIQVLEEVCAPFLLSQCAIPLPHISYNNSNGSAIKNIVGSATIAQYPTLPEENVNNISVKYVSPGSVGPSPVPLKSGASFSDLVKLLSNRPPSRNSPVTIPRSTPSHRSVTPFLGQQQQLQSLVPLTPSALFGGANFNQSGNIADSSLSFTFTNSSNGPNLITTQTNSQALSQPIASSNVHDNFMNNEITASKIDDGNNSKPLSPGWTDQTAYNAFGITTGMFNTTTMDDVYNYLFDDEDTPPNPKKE
Sequence of human Androgen Receptor (AR), AR (gene 367) (P10275 whole entry, looked up, the tested form may be a part): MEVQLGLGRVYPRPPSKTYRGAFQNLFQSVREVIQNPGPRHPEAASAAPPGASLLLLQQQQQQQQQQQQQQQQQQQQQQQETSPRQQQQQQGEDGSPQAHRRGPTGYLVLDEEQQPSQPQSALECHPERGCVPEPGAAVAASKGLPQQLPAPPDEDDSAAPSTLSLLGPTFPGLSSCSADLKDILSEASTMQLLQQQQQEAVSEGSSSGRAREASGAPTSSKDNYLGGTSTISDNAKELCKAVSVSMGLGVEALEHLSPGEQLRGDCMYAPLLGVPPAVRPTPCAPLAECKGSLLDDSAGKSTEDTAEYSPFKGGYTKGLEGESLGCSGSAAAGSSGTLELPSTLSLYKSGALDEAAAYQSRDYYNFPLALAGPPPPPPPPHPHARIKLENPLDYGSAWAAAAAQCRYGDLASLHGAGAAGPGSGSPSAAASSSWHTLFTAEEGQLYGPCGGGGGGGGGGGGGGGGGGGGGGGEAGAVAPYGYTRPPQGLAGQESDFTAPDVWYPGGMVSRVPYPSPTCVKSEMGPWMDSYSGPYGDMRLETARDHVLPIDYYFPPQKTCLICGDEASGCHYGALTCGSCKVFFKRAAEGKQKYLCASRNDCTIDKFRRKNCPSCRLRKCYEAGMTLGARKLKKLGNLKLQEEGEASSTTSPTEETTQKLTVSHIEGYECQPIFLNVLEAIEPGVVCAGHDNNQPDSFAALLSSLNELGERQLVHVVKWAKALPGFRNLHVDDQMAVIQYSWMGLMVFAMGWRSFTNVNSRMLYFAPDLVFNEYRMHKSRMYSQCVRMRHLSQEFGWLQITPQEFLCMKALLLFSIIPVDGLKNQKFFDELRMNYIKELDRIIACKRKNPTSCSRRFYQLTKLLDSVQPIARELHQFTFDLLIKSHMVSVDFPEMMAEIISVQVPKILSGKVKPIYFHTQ

CCN(CC)CCOc1ccc(C(=C(Cl)c2ccccc2)c2ccccc2)cc1
inactive: [3] | [4] | [5] | [6] | [7]
active: [1] 1.57 µM | [2] 31.4 µM

Cc1c(C)c2c(c(C)c1O)CCC(C)(COc1ccc(CC3SC(=O)NC3=O)cc1)O2 (centres undefined)
inactive: [3] | [8] | [9] | [5] | [10]

CC(=O)O[C@]1(C(C)=O)CC[C@H]2[C@@H]3C=C(Cl)C4=CC(=O)[C@@H]5C[C@@H]5[C@]4(C)[C@H]3CC[C@@]21C
inactive: [1] | [2] | [3] | [5] | [6]

CC(=O)[C@@]1(O)CC[C@H]2[C@@H]3CCC4=CC(=O)CC[C@]4(C)[C@H]3CC[C@@]21C
active: [8] 37.4 µM and 11.9 µM | [9] 100 µM | [10] 38.3 µM and 14.9 µM | [6] 65.6 µM and 13.5 µM
inactive: [9] | [4] | [5]
